# Laboratory results: PMC7862700, “An all-to-all approach to the identification of sequence-specific readers for epigenetic DNA modifications on cytosine”
# Molecular target: T1, SPDEF (Homo sapiens, UniProt O95238 1-335)
# T1 sequence: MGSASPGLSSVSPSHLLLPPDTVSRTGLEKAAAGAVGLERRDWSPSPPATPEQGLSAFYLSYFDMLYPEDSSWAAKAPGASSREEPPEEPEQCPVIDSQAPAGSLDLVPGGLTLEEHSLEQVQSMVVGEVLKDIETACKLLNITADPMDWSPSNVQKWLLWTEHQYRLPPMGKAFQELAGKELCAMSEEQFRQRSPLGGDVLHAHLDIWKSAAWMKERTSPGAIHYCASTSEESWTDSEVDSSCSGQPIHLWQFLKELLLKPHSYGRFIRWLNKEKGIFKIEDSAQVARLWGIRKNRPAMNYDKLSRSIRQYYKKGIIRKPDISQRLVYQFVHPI
# Assay: DAPPL (digital affinity profiling via proximity ligation, sequencing); 10 mM Tris-HCl pH 7.5, 50 mM NaCl, 1 mM DTT, 4% glycerol, room temperature, 30 min; GST-TFs on glutathione beads, 16-mer random dsDNA library, 0.1% formaldehyde crosslink after washing; high values mean tight binding
# Details: protein: recombinant; tags: N-terminal GST; dsDNA, one strand shown
# How it was run: (§1)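 A tag-only sample was pooled with DNA-barcoded human transcription factors that had been expressed in yeast as GST fusions and captured on glutathione beads. The pools were incubated for 30 min at room temperature with 200 nmole of a random double-stranded 16-mer DNA library in Tris/NaCl/DTT/glycerol buffer, then washed, crosslinked with 0.1% formaldehyde, proximity-ligated (BsaI/T4 ligase, 1 h, 37 °C), PCR-amplified and sequenced on an Illumina NextSeq500. Binding signal is each hexamer's read frequency for a factor divided by its frequency for the tag-only sample.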
row,Sequence,binding signal
1,CTTCGA,"1.3 fold enrichment (6-mer frequency, TF over GST control)"
2,CTCGCA,"1.2 fold enrichment (6-mer frequency, TF over GST control)"
3,TTTTAC,"1.32 fold enrichment (6-mer frequency, TF over GST control)"
4,TCCCAT,"1.23 fold enrichment (6-mer frequency, TF over GST control)"
5,AAAAAT,"1.21 fold enrichment (6-mer frequency, TF over GST control)"
6,TTATCG,"1.16 fold enrichment (6-mer frequency, TF over GST control)"
7,AATTAA,"1.17 fold enrichment (6-mer frequency, TF over GST control)"
8,AACATT,"1.16 fold enrichment (6-mer frequency, TF over GST control)"
9,CTAGCA,"1.16 fold enrichment (6-mer frequency, TF over GST control)"
10,TCTCGA,"1.2 fold enrichment (6-mer frequency, TF over GST control)"
11,AAAACG,"1.2 fold enrichment (6-mer frequency, TF over GST control)"
12,AAACAT,"1.51 fold enrichment (6-mer frequency, TF over GST control)"
13,TTCGCT,"1.2 fold enrichment (6-mer frequency, TF over GST control)"
14,GCTAAA,"1.08 fold enrichment (6-mer frequency, TF over GST control)"
15,GCTTTA,"1.06 fold enrichment (6-mer frequency, TF over GST control)"
16,TTCCTT,"1.77 fold enrichment (6-mer frequency, TF over GST control)"
17,CTCGAC,"1.42 fold enrichment (6-mer frequency, TF over GST control)"
18,TTCACT,"1.32 fold enrichment (6-mer frequency, TF over GST control)"
19,TACTCA,"1.18 fold enrichment (6-mer frequency, TF over GST control)"
20,AATACC,"1.11 fold enrichment (6-mer frequency, TF over GST control)"

row,Sequence,binding signal
1,TTCTGA,"1.38 fold enrichment (6-mer frequency, TF over GST control)"
2,ATTCAC,"1.21 fold enrichment (6-mer frequency, TF over GST control)"
3,TCTAAA,"1.21 fold enrichment (6-mer frequency, TF over GST control)"
4,TATCAT,"1.09 fold enrichment (6-mer frequency, TF over GST control)"
5,TGGCAT,"1.09 fold enrichment (6-mer frequency, TF over GST control)"
6,ATCTTA,"1.12 fold enrichment (6-mer frequency, TF over GST control)"
7,TCTAAG,"1.1 fold enrichment (6-mer frequency, TF over GST control)"
8,ATTGGT,"1.26 fold enrichment (6-mer frequency, TF over GST control)"
9,GATGAC,"1.55 fold enrichment (6-mer frequency, TF over GST control)"
10,CTTTGT,"1.21 fold enrichment (6-mer frequency, TF over GST control)"
11,CCTTTA,"1.38 fold enrichment (6-mer frequency, TF over GST control)"
12,TCGACT,"1.29 fold enrichment (6-mer frequency, TF over GST control)"
13,TATTAT,"1.29 fold enrichment (6-mer frequency, TF over GST control)"
14,GATGTA,"2 fold enrichment (6-mer frequency, TF over GST control)"
15,GCTCCC,"1.47 fold enrichment (6-mer frequency, TF over GST control)"
16,CGACTC,"1.29 fold enrichment (6-mer frequency, TF over GST control)"
17,ATTGCA,"1.18 fold enrichment (6-mer frequency, TF over GST control)"
18,CTTCCC,"2.14 fold enrichment (6-mer frequency, TF over GST control)"
19,CAATAA,"1.05 fold enrichment (6-mer frequency, TF over GST control)"
20,ACTAAC,"1.2 fold enrichment (6-mer frequency, TF over GST control)"

# Molecular target: T2, ETV7 (Homo sapiens, UniProt Q9Y603 1-341)
# T2 sequence: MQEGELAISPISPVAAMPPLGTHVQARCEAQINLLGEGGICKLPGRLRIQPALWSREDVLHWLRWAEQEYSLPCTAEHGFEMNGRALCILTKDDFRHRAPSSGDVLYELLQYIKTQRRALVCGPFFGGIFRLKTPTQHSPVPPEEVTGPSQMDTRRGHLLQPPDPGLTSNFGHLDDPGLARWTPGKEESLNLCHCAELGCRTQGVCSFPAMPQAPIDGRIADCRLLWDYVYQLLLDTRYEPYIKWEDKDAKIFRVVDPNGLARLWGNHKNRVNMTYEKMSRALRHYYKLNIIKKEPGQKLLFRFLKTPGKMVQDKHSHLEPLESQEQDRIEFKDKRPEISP
# Assay: as above
# Details: protein: recombinant; tags: N-terminal GST; dsDNA, one strand shown
# How it was run: as §1
row,Sequence,binding signal
1,CTTCGA,"1.44 fold enrichment (6-mer frequency, TF over GST control)"
2,CTCGCA,"1.23 fold enrichment (6-mer frequency, TF over GST control)"
3,TTTTAC,"1.52 fold enrichment (6-mer frequency, TF over GST control)"
4,TCCCAT,"1.28 fold enrichment (6-mer frequency, TF over GST control)"
5,AAAAAT,"1.34 fold enrichment (6-mer frequency, TF over GST control)"
6,TTATCG,"1.02 fold enrichment (6-mer frequency, TF over GST control)"
7,AATTAA,"1.2 fold enrichment (6-mer frequency, TF over GST control)"
8,AACATT,"1.36 fold enrichment (6-mer frequency, TF over GST control)"
9,CTAGCA,"1.33 fold enrichment (6-mer frequency, TF over GST control)"
10,TCTCGA,"1.47 fold enrichment (6-mer frequency, TF over GST control)"
11,AAAACG,"1.14 fold enrichment (6-mer frequency, TF over GST control)"
12,AAACAT,"1.44 fold enrichment (6-mer frequency, TF over GST control)"
13,TTCGCT,"1.34 fold enrichment (6-mer frequency, TF over GST control)"
14,GCTAAA,"1.08 fold enrichment (6-mer frequency, TF over GST control)"
15,GCTTTA,"1.19 fold enrichment (6-mer frequency, TF over GST control)"
16,TTCCTT,"1.92 fold enrichment (6-mer frequency, TF over GST control)"
17,CTCGAC,"1.37 fold enrichment (6-mer frequency, TF over GST control)"
18,TTCACT,"1.36 fold enrichment (6-mer frequency, TF over GST control)"
19,TACTCA,"1.06 fold enrichment (6-mer frequency, TF over GST control)"
20,AATACC,"1.21 fold enrichment (6-mer frequency, TF over GST control)"

row,Sequence,binding signal
1,TTCTGA,"1.19 fold enrichment (6-mer frequency, TF over GST control)"
2,ATTCAC,"1.24 fold enrichment (6-mer frequency, TF over GST control)"
3,TCTAAA,"1.18 fold enrichment (6-mer frequency, TF over GST control)"
4,TATCAT,"1.1 fold enrichment (6-mer frequency, TF over GST control)"
5,TGGCAT,"1.1 fold enrichment (6-mer frequency, TF over GST control)"
6,ATCTTA,"1.18 fold enrichment (6-mer frequency, TF over GST control)"
7,TCTAAG,"1.29 fold enrichment (6-mer frequency, TF over GST control)"
8,ATTGGT,"1.27 fold enrichment (6-mer frequency, TF over GST control)"
9,GATGAC,"1.61 fold enrichment (6-mer frequency, TF over GST control)"
10,CTTTGT,"1.36 fold enrichment (6-mer frequency, TF over GST control)"
11,CCTTTA,"1.23 fold enrichment (6-mer frequency, TF over GST control)"
12,TCGACT,"1.32 fold enrichment (6-mer frequency, TF over GST control)"
13,TATTAT,"1.28 fold enrichment (6-mer frequency, TF over GST control)"
14,GATGTA,"1.43 fold enrichment (6-mer frequency, TF over GST control)"
15,GCTCCC,"1.31 fold enrichment (6-mer frequency, TF over GST control)"
16,CGACTC,"1.29 fold enrichment (6-mer frequency, TF over GST control)"
17,ATTGCA,"1.17 fold enrichment (6-mer frequency, TF over GST control)"
18,CTTCCC,"1.95 fold enrichment (6-mer frequency, TF over GST control)"
19,CAATAA,"1.06 fold enrichment (6-mer frequency, TF over GST control)"
20,ACTAAC,"1.21 fold enrichment (6-mer frequency, TF over GST control)"

# Molecular target: T3, ELF5 (Homo sapiens, UniProt Q9UKW6-2 1-255)
# T3 sequence: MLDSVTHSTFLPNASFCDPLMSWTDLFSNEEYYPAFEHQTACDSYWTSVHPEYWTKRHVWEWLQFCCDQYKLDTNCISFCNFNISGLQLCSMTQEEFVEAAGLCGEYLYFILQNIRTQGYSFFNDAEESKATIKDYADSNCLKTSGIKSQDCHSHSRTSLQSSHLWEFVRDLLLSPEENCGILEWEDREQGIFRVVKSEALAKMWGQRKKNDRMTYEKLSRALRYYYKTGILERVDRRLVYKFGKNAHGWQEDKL
# Assay: as above
# Details: protein: recombinant; tags: N-terminal GST; dsDNA, one strand shown
# How it was run: as §1
row,Sequence,binding signal
1,CTTCGA,"1.27 fold enrichment (6-mer frequency, TF over GST control)"
2,CTCGCA,"1.15 fold enrichment (6-mer frequency, TF over GST control)"
3,TTTTAC,"1.27 fold enrichment (6-mer frequency, TF over GST control)"
4,TCCCAT,"1.44 fold enrichment (6-mer frequency, TF over GST control)"
5,AAAAAT,"1.3 fold enrichment (6-mer frequency, TF over GST control)"
6,TTATCG,"1.25 fold enrichment (6-mer frequency, TF over GST control)"
7,AATTAA,"1.23 fold enrichment (6-mer frequency, TF over GST control)"
8,AACATT,"1.3 fold enrichment (6-mer frequency, TF over GST control)"
9,CTAGCA,"1.12 fold enrichment (6-mer frequency, TF over GST control)"
10,TCTCGA,"1.27 fold enrichment (6-mer frequency, TF over GST control)"
11,AAAACG,"1.18 fold enrichment (6-mer frequency, TF over GST control)"
12,AAACAT,"1.51 fold enrichment (6-mer frequency, TF over GST control)"
13,TTCGCT,"1.23 fold enrichment (6-mer frequency, TF over GST control)"
14,GCTAAA,"1.04 fold enrichment (6-mer frequency, TF over GST control)"
15,GCTTTA,"1.08 fold enrichment (6-mer frequency, TF over GST control)"
16,TTCCTT,"3.67 fold enrichment (6-mer frequency, TF over GST control)"
17,CTCGAC,"1.38 fold enrichment (6-mer frequency, TF over GST control)"
18,TTCACT,"1.32 fold enrichment (6-mer frequency, TF over GST control)"
19,TACTCA,"1.18 fold enrichment (6-mer frequency, TF over GST control)"
20,AATACC,"1.17 fold enrichment (6-mer frequency, TF over GST control)"

row,Sequence,binding signal
1,TTCTGA,"1.26 fold enrichment (6-mer frequency, TF over GST control)"
2,ATTCAC,"1.19 fold enrichment (6-mer frequency, TF over GST control)"
3,TCTAAA,"1.16 fold enrichment (6-mer frequency, TF over GST control)"
4,TATCAT,"1.15 fold enrichment (6-mer frequency, TF over GST control)"
5,TGGCAT,"1.06 fold enrichment (6-mer frequency, TF over GST control)"
6,ATCTTA,"1.11 fold enrichment (6-mer frequency, TF over GST control)"
7,TCTAAG,"1.23 fold enrichment (6-mer frequency, TF over GST control)"
8,ATTGGT,"1.19 fold enrichment (6-mer frequency, TF over GST control)"
9,GATGAC,"1.53 fold enrichment (6-mer frequency, TF over GST control)"
10,CTTTGT,"1.24 fold enrichment (6-mer frequency, TF over GST control)"
11,CCTTTA,"1.41 fold enrichment (6-mer frequency, TF over GST control)"
12,TCGACT,"1.28 fold enrichment (6-mer frequency, TF over GST control)"
13,TATTAT,"1.2 fold enrichment (6-mer frequency, TF over GST control)"
14,GATGTA,"1.38 fold enrichment (6-mer frequency, TF over GST control)"
15,GCTCCC,"1.33 fold enrichment (6-mer frequency, TF over GST control)"
16,CGACTC,"1.33 fold enrichment (6-mer frequency, TF over GST control)"
17,ATTGCA,"1.16 fold enrichment (6-mer frequency, TF over GST control)"
18,CTTCCC,"3.61 fold enrichment (6-mer frequency, TF over GST control)"
19,CAATAA,"1.06 fold enrichment (6-mer frequency, TF over GST control)"
20,ACTAAC,"1.29 fold enrichment (6-mer frequency, TF over GST control)"
